Laboratory results taken from ChEMBL document CHEMBL1201862, “PubChem BioAssay data set” (2004).
Among all 57,000 sequences or so, about 4,100 (7.2%) were called active. Rule as the data show it: active = GI50 up to about 1.1 µM and inactive = higher. These entries were drawn from the full list. Potency and affinity values are given separately.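 1) Cells in 96-well plates. 2) Compound, 48 h, 5 concentrations. 3) Linear interpolation between surrounding doses. 4) Unreached endpoint = highest concentration. GI50: concentration for 50% inhibition of growth.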

system: SK-MEL-5; assay: NCI tumour cell line growth inhibition, 48 h

Substance | GI50
cis-Bis[[(trimethylsilyl)methyl]amino]tetrachloroplatinum(IV), CHEMBL2146191 | 3.48 µM
[Bis(aminomethyl)tetramethylenesilane]tetrachloropaltinum(IV), CHEMBL2146189 | 5.77 µM
CISPLATIN, CHEMBL11359 | 2.69 µM
[Bis(aminomethyl)tetramethylenesilane]dichloropaltinum(II), CHEMBL2146205 | 14.8 µM
[Bis(aminomethyl)pentamethylenesilane]dichloropaltinum(II), CHEMBL2146202 | 3.3 µM
[Bis(aminomethyl)diethylsilane]tetrachloroplatinum(IV), CHEMBL2146203 | 73.8 µM
[Bis(aminomethyl)ethylmethylsilane]tetrachloroplatinum(IV), CHEMBL2146192 | 1.15 µM
[Bis(aminomethyl)pentamethylenesilane]tetrachloropaltinum(IV), CHEMBL2146204 | 3.21 µM
mu-(1,7-nanodiamine-N,N')bis-(cis-aminedichloroplatimum (II)), CHEMBL2146215 | 5.82 µM
[Bis(aminomethyl)dimethylsilane]dichloroplatinum (II), CHEMBL2146201 | 11.2 µM
[Bis(aminomethyl)dimethylsilane]tetrachloroplatinum(IV), CHEMBL2146190 | 3.85 µM
